Test results reported in PubChem BioAssay AID1159580 (chemical genetic matrix, 2015).
Among all 5,500 compounds or so, about 2,000 (36%) were called active. Not shown: some 18% with an inconclusive outcome. Rule as the data show it: active = normalized growth mostly below about 0.91 (no sharp cut-off); inconclusive = no clear call, values can overlap the other calls; inactive = mostly above about 0.92. The list shows a part of the results.

Test: chemical genetic growth profiling, strain panel (AID 1159580);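 also: tested at 20 µM; growth read once vehicle control cultures reached saturation at 30 °C; 1 = growth at the plate median or of vehicle wells; lower values mean less growth of the strain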
Settings: S. cerevisiae deletion strains, growth OD

Measured: normalized growth

C=CCCCCCCCCCCCC(O)CC(O)COC(C)=O (configuration not stated) (tested in a mixture with another compound)
active: locus YBR009C, strain hhf1, active compounds read low 0.798 | locus YBR021W, strain FUR4, active compounds read low 0.78 | locus YBR023C, strain chs3, active compounds read low 0.891 | locus YCL011C, strain gbp2, active compounds read low 0.866 | locus YCL016C, strain dcc1, active compounds read low 0.907 | locus YDL074C, strain BRE1, active compounds read low 0.723 | locus YDL192W, strain arf1, active compounds read low 0.875 | locus YDR101C, strain arx1, active compounds read low 0.886 | locus YDR318W, strain mcm21, active compounds read low 0.911 | locus YDR392W, strain spt3, active compounds read low 0.329 | locus YDR502C, strain sam2, active compounds read low 0.912 | locus YER155C, strain BEM2, active compounds read low 0.646 | locus YGL086W, strain mad1, active compounds read low 0.835 | locus YGL253W, strain hxk2, active compounds read low 0.847 | locus YHR013C, strain ard1, active compounds read low 1.16 [resistant] | locus YHR129C, strain ARP1, active compounds read low 0.914 | locus YHR142W, strain chs7, active compounds read low 0.714 | locus YIL125W, strain kgd1, active compounds read low 0.908 | locus YJL095W, strain BCK1 (second series), active compounds read low 0.905 | locus YJL129C, strain trk1, active compounds read low 0.802
inactive: locus YAL013W, strain DEP1, active compounds read low 0.943 | locus YAL021C, strain ccr4, active compounds read low 1.01 | locus YAL026C, strain drs2, active compounds read low 0.937 | locus YAL030W, strain snc1, active compounds read low 0.963 | locus YBL061C, strain skt5, active compounds read low 0.95 | locus YBR171W, strain sec66, active compounds read low 0.946 | locus YBR229C, strain ROT2, active compounds read low 1 | locus YBR231C, strain swc5, active compounds read low 0.971 | locus YBR279W, strain paf1, active compounds read low 0.949 | locus YCL029C, strain bik1, active compounds read low 0.951 | locus YCL061C, strain MRC1, active compounds read low 0.936 | locus YCL069W, strain vba3, active compounds read low 0.963 | locus YCR088W, strain abp1, active compounds read low 0.978 | locus YDL005C, strain med2, active compounds read low 0.955 | locus YDL035C, strain GPR1, active compounds read low 0.907 | locus YDL040C, strain nat1, active compounds read low 0.967 | locus YDL101C, strain DUN1, active compounds read low 0.983 | locus YDL134C, strain PPH21, active compounds read low 0.892 | locus YDL185W, strain tfp1, active compounds read low 1.01 | locus YDR001C, strain nth1, active compounds read low 0.967 | locus YDR069C, strain doa4, active compounds read low 1.02 | locus YDR137W, strain rgp1, active compounds read low 0.882 | locus YDR150W, strain NUM1, active compounds read low 1.02 | locus YDR159W, strain sac3, active compounds read low 0.947 | locus YDR162C, strain NBP2, active compounds read low 0.999 | locus YDR195W, strain ref2 0.875 | locus YDR297W, strain sur2, active compounds read low 0.962 | locus YDR334W, strain swr1, active compounds read low 0.993 | locus YDR335W, strain msn5, active compounds read low 0.969 | locus YDR388W, active compounds read low 0.991 | locus YEL003W, strain gim4, active compounds read low 0.95 | locus YEL037C, strain rad23, active compounds read low 0.966 | locus YEL061C, strain CIN8 (second series), active compounds read low 0.971 | locus YER015W, strain faa2, active compounds read low 0.982 | locus YER016W, strain bim1, active compounds read low 0.981 | locus YER110C, active compounds read low 0.995 | locus YER111C, strain swi4, active compounds read low 0.947 | locus YER155C, strain BEM2 (second series), active compounds read low 0.877 | locus YER167W, strain BCK2, active compounds read low 0.979 | locus YFR010W, strain ubp6, active compounds read low 0.974 | locus YGL078C, strain dbp3, active compounds read low 0.933 | locus YGL167C, strain pmr1, active compounds read low 0.966 | locus YGL173C, strain kem1, active compounds read low 0.941 | locus YGL227W, strain vid30, active compounds read low 0.969 | locus YGL240W, strain doc1, active compounds read low 0.952 | locus YGL248W, strain PDE1, active compounds read low 0.89 | locus YGR135W, strain pre9, active compounds read low 0.971 | locus YGR229C, strain SMI1, active compounds read low 0.838 | locus YGR252W, strain gcn5, active compounds read low 0.782 | locus YHR027C, strain rpn1, active compounds read low 0.964 | locus YHR030C, strain SLT2, active compounds read low 1.01 | locus YHR079C, strain IRE1 (second series), active compounds read low 0.993 | locus YHR094C, strain hxt1, active compounds read low 0.992 | locus YHR200W, strain rpn10, active compounds read low 0.938 | locus YIL066C, strain RNR3, active compounds read low 0.921 | locus YIL073C, strain SPO22, active compounds read low 1.05 | locus YIR030C, strain dcg1, active compounds read low 0.972 | locus YJL092W, strain hpr5, active compounds read low 0.973 | locus YJL095W, strain BCK1, active compounds read low 0.827 | locus YJL115W, strain asf1, active compounds read low 0.953 | locus YJL134W, strain LCB3, active compounds read low 1.02 | locus YJL154C, strain vps35, active compounds read low 0.965
